Compound activity from PubChem.
Pf Dd2 inh – blocks in vitro growth of P. falciparum Dd2 | P. falciparum Dd2 growth, SYBR Green, 72 h | Potency, µM (series often up to 28.9 µM), without a hit: at the highest dose activity, negative = inhibition, actives largely listed as inhibitors | 120,000 compounds, 4.3% hits | AID 1347417; active = well fitted inhibition curve with a large enough effect;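 also: plate controls were DMSO vehicle for no effect and reference drug for full effect; nearly all actives have a fitted effect of over 65% in size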
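Readout: SYBR Green fluorescence, 485 nm excitation, 535 nm emission, after ~16 h lysis at 37C. Before that, Dd2-infected red cells (2.5% hematocrit) grew 72 h with compound, 29 uM top final concentration.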
* = called active by the depositor; i = inactive; [ ] = dose if it differs, or a comment. Shown is part of a subset that was picked to be rich in hits. Potency is read from the fitted curve at half-maximal effect.

SMILES | Pf Dd2 inh
CCOCCn1c(=O)[nH]c2cc(C(=O)NCc3cc(=O)[nH]c(C)n3)ccc21 | -10%
CCOC(=O)C1CCCCN1C(=O)c1c(C)oc2c1CN(Cc1cccc(F)c1)CC2 (stereo not given) | 6.3µM*
Cc1cccc(C(=O)NC2CCN(c3cc(-c4ccc(F)cc4)[nH]n3)C2)c1 (stereo not given) | 10µM*
Cc1c(C)n(C)c2ccc(C(=O)NCCCN3CCCCC3)cc12 | i
CCc1cc(=O)n(CC(=O)Nc2ccc(F)c(Cl)c2)c(N2CCOCC2)n1 | i
Cc1cnc(C(=O)N[C@@H]2CN(Cc3ccccc3)C[C@H]2CO)cn1 | -22%
COc1ccccc1Nc1c2c(nc3ccc(NC(=O)/C=C/c4cccc(OC)c4OC)cc13)CCCC2 | 1.1µM*
Cc1cc(C)nc(NS(=O)(=O)c2ccc(NC(=O)COc3ccc(Cl)cc3C)cc2)n1 | i
Cc1n[nH]c(C)c1CCC(=O)NCC1CCN(c2cc(-c3ccccc3)[nH]n2)CC1 | i
O=C(c1ccn[nH]1)N(CC1CCN(Cc2ccccc2F)CC1)CC1CCCO1 (stereo not given) | 2%
COc1cccc(C(=O)N2CCC(c3n[nH]c(=O)n3-c3ccccc3)CC2)c1OC | 27%
CCOC(=O)c1c(NC(=O)C(C)Sc2cn(CCNC(=O)c3c(F)cccc3F)c3ccccc23)sc2c1CCC2 (stereo not given) | 7.9µM*
COc1ccc(-c2cc(CC3(NCc4ccccc4)COC3)no2)cc1 | i
O=C1COCC2(CN1Cc1cccc(OC(F)(F)F)c1)CN(c1ccccn1)C2 | i
Cc1cc(Nc2cccc(F)c2)n2nc(-c3ccco3)nc2n1 | -16%
Cc1ccc(-n2ncc(C(=O)N3CCN(c4ccccn4)CC3)c2C2CCN(C(=O)OC(C)(C)C)CC2)cc1C | 36%
COc1ccc(CCNC(=O)c2cc[nH]c2C2CCCN(C(C)=O)C2)c(OC)c1 (stereo not given) | -14%
CC(C)CCNC(=O)c1cnc2n1CCN(Cc1ccccc1F)CC2 | -17%[44.1 µM]
Cc1ccc(C)c(C(=O)Nc2ccc3c(N4CCCC4)ncnc3c2)c1 | 2.5µM*
O=C(c1ccc2ccccc2n1)N1CCC(N2CC3CC(C2)[C@H]2CCCC(=O)N2C3)CC1 (stereo not given in full) | -4%
CC(=O)Nc1cccc(-c2cnc3n[nH]c(-c4sccc4C)c3n2)c1 | i
CN(C)c1ccc(C(=O)N[C@H]2C[C@H]3C(=O)NC[C@@H](CCC(=O)NCc4cccnc4)N3C2)cc1 | -24%
O=C1COCC2(CN1)CN(C(=O)c1ccc(Cl)cc1)C2 | -12%[44.1 µM]
O=C(NC[C@H]1O[C@@H](CO)[C@@H](O)[C@H]1N1CCN(c2ccc(F)cc2)CC1)c1ccccc1 | -2%
COc1ccc(CN2CC[C@@H]3[C@H]2C(=O)NC[C@H](CCC(=O)NCc2ccco2)N3C)cc1 | 34%
SMILES | Pf Dd2 inh
Cc1ccc(F)c(OCC(=O)c2ccc3c(c2)N(CCCC(=O)NC2CC2)C(=O)CO3)c1 | -14%
COc1ccc(C[C@H](NC(=O)[C@@H]2C[C@H](NC(=O)Nc3cccc(OC)c3)CN2C(=O)c2cccn2C)C(N)=O)cc1 | -2%
Cc1ccc(-c2cc3c(=O)n(CCNC(=O)c4cc(Cl)ccc4F)ccn3n2)c(C)c1 | i
CCCN(C(=O)c1cc2c(=O)oc3ccccc3c2s1)c1cccc(Cl)c1 | 11%
Cc1ccc(Cl)cc1Nc1nn2c(=O)c3ccc(C(=O)NC4CCC(C)CC4)cc3nc2s1 (stereo not given) | -9%
Cc1cc(C(=O)N2CCC(C(=O)N3CCCCCCNC(=O)CC3)CC2)n(C)n1 | 6%
O=C1CCN(Cc2ccncc2)CCCC(c2nc(-c3cccnc3)no2)CCN1 (stereo not given) | -15%
COc1ccc(C(=O)NC2CCN(c3cc(C(F)(F)F)ncn3)CC2)c(C)c1 | 24%
N#Cc1cccc(C(=O)N2CCNc3cnc(Nc4cccc(F)c4)nc3C2)c1 | i
Cc1cccc(C(=O)N2CCC(Cc3n[nH]c(C)n3)CC2)c1 | -16%
Cc1cnc(CCNC(=O)c2n[nH]c(=O)c3ccccc23)n1C1CCCCC1 | 7.9µM*
Cc1cccc(-c2noc([C@@H]3C[C@@H](O)CN3Cc3ccccn3)n2)c1 | i
Cn1cc(C(=O)N2CCC3(CC2)CN(Cc2ccccc2)CC3CO)cn1 (stereo not given) | 8%
Cc1noc(C)c1S(=O)(=O)N1C[C@@H](F)C[C@H]1C(=O)N1CCc2ccccc2C1 | i
COCCNC(=O)c1cc(C2CC2)nc2c1c(C1CCCN1)nn2-c1ccccc1 (stereo not given) | 11µM*
CCC(C)NC(=O)c1cnn(-c2ccc(Cl)cc2)c1C1CCN(C(=O)OC(C)(C)C)CC1 (stereo not given) | 11µM*
COc1ncccc1-c1cccc(CCOc2cnc3c(ccn3CC(=O)O)c2)c1 | i
COc1ccc(Cl)cc1C(=O)NCc1nnc2cc(-c3nc(C(C)C)no3)ccn12 | -1%
O=C(c1ccccn1)N1CCCCCC1c1nnc(-c2ccccc2)o1 (stereo not given) | i
O=C(N[C@H]1CO[C@H]2[C@@H]1OC[C@@H]2n1cc(-c2ccccn2)nn1)c1ccc(C(F)(F)F)cc1 | 1%
CCS(=O)(=O)N1CC[C@H]2C(=O)NCCCCCCN(Cc3ccncc3)[C@@H]2C1 | 16%
CCC(Nc1ccc(-c2nc(-c3ccccn3)no2)cc1[N+](=O)[O-])c1ccccc1 (stereo not given) | 3.5µM*
O=C1CCN(C(=O)CCc2ccccc2)CCCC(c2nc(-c3ccccc3)no2)CCN1 (stereo not given) | i
C[C@@H]1CN(C(=O)c2cccc(C#N)c2)CC[C@@]1(O)C1CCOCC1 | -14%
Cc1ccc(NC(=O)Cn2ccn3nc(-c4ccc(F)cc4)c(CO)c3c2=O)cc1C | -21%
SMILES | Pf Dd2 inh
Cc1cnc(CCNC(=O)NCc2ccccc2)n1C1CCC1 | -11%
COc1cccc(N2CC(C(=O)NCc3ccc(F)cc3)NC2=O)c1 (stereo not given) | -14%[44.1 µM]
COCCc1noc([C@@H]2CN(C3CCCC3)C[C@H]2CO)n1 | 11%
CC(=O)NC1(C)CCN(Cc2cnc(-c3ccccc3)s2)CC1 | -8%[44.1 µM]
CCCCc1ccc(Nc2cc(C)nc(-n3nc(C)cc3C)n2)cc1 | 2.8µM*
CN1C(=O)C2(CCN(Cc3ccnn3C)C2)c2ccccc21 (stereo not given) | -22%[44.1 µM]
COC(=O)[C@@H]1Cc2c([nH]c3ccccc23)[C@H]2C[C@@H](N3CCOCC3)C[C@@H](c3ccc(F)cc3)N21 | -14%
O=C(COc1ccc(-c2nnc3n2CCCC3)cc1)NCc1ccc2c(c1)OCO2 | 10µM*
CCOc1ccc(C(=O)N[C@H]2CCOC[C@H]2C2CCOCC2)o1 | -4%
Cc1ccc(C2C=C(c3ccc(Cl)cc3)Nc3nc(NC(=O)c4ccco4)nn32)cc1 (stereo not given) | 3.5µM*
CCC(=O)N1CC(C(=O)N2CCN(c3ccccn3)CC2)C2(CCOCC2)C1 (stereo not given) | -10%
CCCc1nnc(C[C@@H]2C[C@@H](C(C)C)[C@H](CN3CC[C@H](NC(C)=O)C3)C=C2C)o1 | 5µM*
COCc1cn([C@H]2CO[C@H]3[C@@H]2OC[C@H]3O)nn1 | 32%[44.1 µM]
COc1cccc(C(=O)Nc2cc(-c3ccccc3)no2)c1 | -1%
COc1ccc(CN2CC3(CCN(C(=O)c4ccc(C)cc4C)CC3)C2=O)cc1 | -15%
Cc1cc(C)c2c(CC(=O)N[C@@H]3CCOC[C@H]3Oc3ccccn3)coc2c1 | -23%
CN(C)c1ccc(CN[C@H]2C[C@H]3C(=O)NC[C@@H](CCC(=O)NCc4ccccc4)N3C2)cc1 | -5%
